These results are taken from article PMC5700166.

Assay in all cases: protein-binding microarray (PBM); PBM: ~300 nM protein, 6 mM HEPES pH 7.8, 80 mM KCl, 0.5 mM EDTA, 0.5 mM EGTA, 6% glycerol, 35 ng/ul poly-dIdC, 1% milk, 1 h, room temperature; Ap Aiptasia and Nv Nematostella (sea anemones) / Co Capsaspora / Aq Amphimedon (sponge) / Dm Drosophila / Hu human; RHD is the Rel homology domain; high values mean tight binding
What all share (conditions): dsDNA, one strand shown

Test [1] has as its target T1, GST-Ap-NF-kB RHD (Exaiptasia pallida (Aiptasia), UniProt A0A913YAJ5 2-422).
T1 sequence: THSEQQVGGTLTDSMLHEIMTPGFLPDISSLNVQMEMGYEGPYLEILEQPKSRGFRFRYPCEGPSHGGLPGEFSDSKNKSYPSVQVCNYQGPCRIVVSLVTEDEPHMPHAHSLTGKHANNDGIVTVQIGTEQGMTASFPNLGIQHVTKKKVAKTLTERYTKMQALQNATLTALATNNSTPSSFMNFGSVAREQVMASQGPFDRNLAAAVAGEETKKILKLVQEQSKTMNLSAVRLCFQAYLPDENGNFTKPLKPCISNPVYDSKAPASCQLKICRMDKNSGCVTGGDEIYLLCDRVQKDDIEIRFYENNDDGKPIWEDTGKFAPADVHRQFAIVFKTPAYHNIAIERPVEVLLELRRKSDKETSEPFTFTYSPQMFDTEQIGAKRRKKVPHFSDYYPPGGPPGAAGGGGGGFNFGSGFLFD

The target in test [2] is T2, GST-Nv-NF-kB (Cys allele) (Nematostella vectensis, UniProt E5G601 2-411).
T2 sequence: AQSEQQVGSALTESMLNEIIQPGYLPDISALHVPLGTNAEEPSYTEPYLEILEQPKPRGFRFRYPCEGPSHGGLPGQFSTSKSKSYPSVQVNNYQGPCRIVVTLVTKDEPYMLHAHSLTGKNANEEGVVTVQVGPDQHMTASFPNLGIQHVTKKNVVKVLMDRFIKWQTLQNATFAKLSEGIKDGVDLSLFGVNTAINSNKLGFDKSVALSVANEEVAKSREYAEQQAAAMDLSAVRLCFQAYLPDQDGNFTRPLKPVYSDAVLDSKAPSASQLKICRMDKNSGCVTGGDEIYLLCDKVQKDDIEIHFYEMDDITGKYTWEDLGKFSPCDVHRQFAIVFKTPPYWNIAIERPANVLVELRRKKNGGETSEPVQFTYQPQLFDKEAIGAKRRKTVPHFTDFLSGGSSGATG

In test [3] the target is T3, GST-Co-NF-kB (Capsaspora owczarzaki, UniProt F1ARL5 200-546).
T3 sequence: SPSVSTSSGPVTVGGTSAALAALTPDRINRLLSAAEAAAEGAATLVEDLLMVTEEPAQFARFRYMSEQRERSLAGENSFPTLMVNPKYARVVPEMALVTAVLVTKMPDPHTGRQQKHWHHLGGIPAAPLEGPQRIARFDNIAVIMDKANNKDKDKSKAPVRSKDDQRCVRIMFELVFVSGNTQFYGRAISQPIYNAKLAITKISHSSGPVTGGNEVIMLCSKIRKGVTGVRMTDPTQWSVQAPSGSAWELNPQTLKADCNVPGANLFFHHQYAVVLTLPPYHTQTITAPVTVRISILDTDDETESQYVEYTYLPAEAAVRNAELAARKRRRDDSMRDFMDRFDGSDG

Test [4] concerns the target T4, GST-Dm-Relish (Drosophila melanogaster, UniProt Q94527 99-473).
T4 sequence: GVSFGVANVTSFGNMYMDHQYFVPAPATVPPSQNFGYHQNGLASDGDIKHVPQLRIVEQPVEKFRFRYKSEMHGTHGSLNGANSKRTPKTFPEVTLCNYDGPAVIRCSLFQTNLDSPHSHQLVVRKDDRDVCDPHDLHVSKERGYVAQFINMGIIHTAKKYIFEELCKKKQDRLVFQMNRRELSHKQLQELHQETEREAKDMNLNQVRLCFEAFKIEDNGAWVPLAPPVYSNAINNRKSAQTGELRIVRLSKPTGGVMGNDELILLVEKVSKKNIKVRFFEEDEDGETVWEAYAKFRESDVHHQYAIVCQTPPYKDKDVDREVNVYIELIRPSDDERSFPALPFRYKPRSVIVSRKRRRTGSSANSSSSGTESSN

Test [5] has as its target T5, GST-Aq-NF-kB (Amphimedon queenslandica, UniProt A9Y5G7 2-389).
T5 sequence: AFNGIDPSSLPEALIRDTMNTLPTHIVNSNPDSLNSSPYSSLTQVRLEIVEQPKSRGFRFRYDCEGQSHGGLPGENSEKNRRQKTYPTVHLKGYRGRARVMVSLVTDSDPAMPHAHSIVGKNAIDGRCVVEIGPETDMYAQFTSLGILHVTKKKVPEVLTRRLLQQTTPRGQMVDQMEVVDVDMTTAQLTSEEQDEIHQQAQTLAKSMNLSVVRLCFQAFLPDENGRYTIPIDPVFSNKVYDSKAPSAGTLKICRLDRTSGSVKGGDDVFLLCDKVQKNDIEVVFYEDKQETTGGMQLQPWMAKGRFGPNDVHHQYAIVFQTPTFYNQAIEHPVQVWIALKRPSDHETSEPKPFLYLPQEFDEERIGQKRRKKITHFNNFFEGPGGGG

As to “CCGATTAACATCAAAATCTTCCCTGATGTTAATCGGGTCTTGATTCGCTTGACGCTGCTG”, the binding signal in test [1] stood at 5.74 z-score; in test [2], 5.94 z-score; in test [3] it was 4.16 z-score; in test [4] it was 1.48 z-score; in test [5] it was 5.28 z-score.

For “CCGATTAACATCAATGCACCCCCTGATGTTAATCGGGTCTTGATTCGCTTGACGCTGCTG”, the binding signal came out at 4.19 z-score in test [1]; 2.93 z-score in test [2]; 3.47 z-score in test [3]; 3.29 z-score in test [4]; 3.4 z-score in test [5].

As for “CCGATTAACATCACCCATCCCCCTGATGTTAATCGGGTCTTGATTCGCTTGACGCTGCTG”, the binding signal stood at 4.59 z-score in test [1]; 3.91 z-score in test [2]; 3.26 z-score in test [3]; 2.93 z-score in test [4]; 3.73 z-score in test [5].

Consider “CCGATTAACATCAAATGGGAATTTGATGTTAATCGGGTCTTGATTCGCTTGACGCTGCTG”, for which the binding signal came to 1.19 z-score in test [1]; 4.5 z-score in test [2]; 1.12 z-score in test [3]; 4.52 z-score in test [4]; 2.35 z-score in test [5].

For the sequence “CCGATTAACATCAGGGACAACCCTGATGTTAATCGGGTCTTGATTCGCTTGACGCTGCTG”, the binding signal amounted to 3.42 z-score in test [1]; 4.16 z-score in test [2]; 1.06 z-score in test [3]; 3.09 z-score in test [4]; 5.59 z-score in test [5].

As to “CCGATTAACATCACACACCCCCCTGATGTTAATCGGGTCTTGATTCGCTTGACGCTGCTG”, the binding signal in test [1] was 4.13 z-score; in test [2], 3.15 z-score; in test [3], 3.85 z-score; in test [4], 3.82 z-score; in test [5], 3.48 z-score.

On to “CCGATTAACATCAGGAGTTTCCCTGATGTTAATCGGGTCTTGATTCGCTTGACGCTGCTG”, for which the binding signal in test [1] worked out at 4.6 z-score; in test [2], 6.51 z-score; in test [3], 3.2 z-score; in test [4], 4.94 z-score; in test [5], 8.06 z-score.

On to “CCGATTAACATCAGGGAAAACACTGATGTTAATCGGGTCTTGATTCGCTTGACGCTGCTG”, for which the binding signal in test [1] amounted to 3.49 z-score; in test [2], 4.89 z-score; in test [3], 4.18 z-score; in test [4] it was 5.1 z-score; in test [5], 6.06 z-score.

On to “CCGATTAACATCAGGGGATGGGATGATGTTAATCGGGTCTTGATTCGCTTGACGCTGCTG”, for which the binding signal in test [1] was determined as 3.51 z-score; in test [2] it was 3.51 z-score; in test [3], 2.16 z-score; in test [4], 1.4 z-score; in test [5], 2.91 z-score.

As for “CCGATTAACATCAGGGGACAACCTGATGTTAATCGGGTCTTGATTCGCTTGACGCTGCTG”, the binding signal came out at 4.96 z-score in test [1]; 4.76 z-score in test [2]; 3.44 z-score in test [3]; 3.96 z-score in test [4]; 5.18 z-score in test [5].

“CCGATTAACATCAAGTACTTCCCTGATGTTAATCGGGTCTTGATTCGCTTGACGCTGCTG”: the binding signal in test [1] worked out at 2.1 z-score; in test [2] it was 2.22 z-score; in test [3] it was 2.13 z-score; in test [4], 8.12 z-score; in test [5], 3.13 z-score.

“CCGATTAACATCAGGGGCGCCCCTGATGTTAATCGGGTCTTGATTCGCTTGACGCTGCTG”: the binding signal in test [1] is 7.03 z-score; in test [2], 5.37 z-score; in test [3], 3 z-score; in test [4] it was 6.07 z-score; in test [5], 8.59 z-score.

Consider “CCGATTAACATCAGAATTCCCACTGATGTTAATCGGGTCTTGATTCGCTTGACGCTGCTG”, for which the binding signal in test [1] was 2.58 z-score; in test [2] it was 4.12 z-score; in test [3] it was 2.92 z-score; in test [4], 4.09 z-score; in test [5], 3.19 z-score.

Take “CCGATTAACATCAGGAGATTCCCTGATGTTAATCGGGTCTTGATTCGCTTGACGCTGCTG”: the binding signal in test [1] was determined as 3.76 z-score; in test [2] it was 5.47 z-score; in test [3] it was 2.78 z-score; in test [4], 4.79 z-score; in test [5], 7.56 z-score.
